From PubChem BioAssay
A number with no mark means an inactive call. Calls of active or inactive are those of the source.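 How the source made its calls: active means growth inhibition above 50% at the single 2 µM test dose, taken to imply half-maximal potency below 2 µM; inactive means the rest.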

assay: antimalarial activity against Dd2 strain (AID 2302);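 further: 0% = DMSO untreated growth and 100% = chloroquine plus artemisinin killed control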; details: P. falciparum Dd2 in RBCs, LDH growth readout, 72 h; at 2 µM; stronger effect = higher value

Row | Compound | growth inhibition
1 | CCC(Nc1noc(-c2c(-c3ccccc3)noc2C)n1)c1ccccc1 (centres undefined) | 85% (active)
2 | C=CCN1Cc2c(O)cccc2C(c2ccc(O)c(O)c2)C1 (centres undefined) | 6%
3 | Cc1cc(=O)c(-c2cccc(Oc3ccc(Cl)cc3)c2)c(C)[nH]1 | 95% (active)
4 | COc1ccc2c(NN=CC=Cc3ccccc3)ccnc2c1 | 100% (active)
5 | CCNc1cc(C(=O)N[C@@H](Cc2ccccc2)[C@H](O)CN[C@@H]2CCc3ccccc32)cc(N2CCCC2=O)c1 | 93% (active)
6 | CC(C)(C)Oc1ccc(C[C@@H]2NC3(C(=O)N(Cc4ccc(Cl)c(Cl)c4)c4ccccc43)C3C(=O)N(c4ccc(Br)cc4)C(=O)C32)cc1 (some centres undefined) | 25%
7 | CN(C)Cc1ccc(-c2cc3c(-c4ccc(CN(C)C)cc4)ccnc3[nH]2)cc1 | 96% (active)
8 | CNC(=O)c1c(NC(=O)c2cccs2)sc2c1CCCC2 | 2%
9 | COc1ccccc1-c1nc2nc(N)nc(N)c2nc1-c1ccccc1OC | 1%
10 | Cc1ccc(Cn2ncc(N3C[C@@H](C)N[C@@H](C)C3)c(Cl)c2=O)cc1NC(=O)Nc1ccc(-c2ccccc2)cc1 | 29%
11 | COc1ccc(-c2c3c(=O)n(C)c(=O)n(C)c3c3nnc4ccccc4n23)cc1 | 86% (active)
12 | CCCCNCC(O)COc1ccccc1-c1ccc(N/N=C/c2cccc3ccccc23)nn1 (centres undefined) | 8%
13 | O=C(NCc1ccc(Cl)cc1)c1ccc(CN2CCCN(Cc3cccc(O)c3)CC2)cc1 | 12%
14 | N#Cc1cccc(C(O)CN(Cc2ccccc2)Cc2ccccc2)c1 (centres undefined) | 100% (active)
